For the first assay, the target named is CHID1. The assay can be described thus: pooled miR-30 sensor sort-seq; sequence = guide strand. Particulars: shRNA.
TTCGCCACTTGGACTTCGGGTC showed a sensor-assay potency score (higher = more potent) of -0.182. Same read-out and setting: next, TAGTCCATACCATAGAAGTTGA: -1.13; ATGCGCTGTAGAGTAGTCGTAG: -0.323. Still for that read-out and setting: the figure for TGAAAACTGACTCTTCTCCAGC is -0.645.

As for TTCAGTGTCTGGATGTACCTGG, the sensor-assay potency score (higher = more potent) is 0.597. On the same count and under the same terms, next, TCACTGTCTAAGACGTTCCGGA: -0.147; AAACTGACTCTTCTCCAGCAGC: -0.926; TATCTCATCCTCACTGTCTAAG: -0.858. Still for that read-out and setting: the figure for TTTGAGGTCCGTCACCACCAAA is -1.77. Same read-out and setting: next, TTTGCCGAGCAGTAGCTGCGAT: -0.629; TAGTCGTAGGTCATGAGGCTGA: -0.661; TGTAGAGTAGTCGTAGGTCATG: -1.27.

For the next assay, the target named is CHMP2A. The description is as above. Particulars: shRNA.
The sequence AAGTCTTTTGCCATGATGCGAA gave a sensor-assay potency score (higher = more potent) of -0.973. In turn, TTTCTGTCGCTCGCGGTCCAGC displayed a sensor-assay potency score (higher = more potent) of -1.66. The same measure, in the same setting: the figure for TCTAGTTTCTGTCGCTCGCGGT is -0.825; for TTCAGCTGTCTGTTCATGGTGC it is 0.372; for TTCATGGCTTGTGCCATCGAGT it is -1.33.

In the case of ATCATTCATCATCTCCTCCTTC, the sensor-assay potency score (higher = more potent) was -0.0683. Still for that read-out and setting: the figure for TTCATCTTCCTCATCACCCATG is -0.68. Still for that read-out and setting: the figure for TTGTTGGACTTGAGTGTCTGGA is -0.834; for TTGAGTGTCTGGATCTTGAGGG it is 0.547; for AACTTGCGCACATAGCGCCGGG it is -1.16. Still for that read-out and setting: the figure for TGCAATGATTTTCTTCTCCTGG is -0.535. Regarding AAACTTGCGCACATAGCGCCGG, the sensor-assay potency score (higher = more potent) was -0.531.

In another assay the target is CHRM2. Described as above. The conditions noted are these: shRNA.
TTTGTGGTCCGCTTGACTGGGT registered a sensor-assay potency score (higher = more potent) of -0.403. Same read-out and setting: the figure for TTAAAGGTCTTCTTGAAGGTGG is 0.265; for TATTAGAGGCAACAGCACTGAC it is -0.688. The same measure, in the same setting: next, TCATCTTCACAATCTTGCGGGC: -0.203; TTCATCTCCATTCTGACCTGAA: 0.399; TATAAGGACTTGTAAGAGCCAG: -0.37. Still for that read-out and setting: the figure for TTAGAGTTCTCATCTTTGGAAT is -1.06.

Sequence TTAGTCATCTTCACAATCTTGC showed a sensor-assay potency score (higher = more potent) of 0.87. On the same count and under the same terms, next, TTTTGTGGTCCGCTTGACTGGG: 0.0688. As for TAGAAGGCTGCAATAGCCGTAC, the sensor-assay potency score (higher = more potent) was -0.0525.

In the case of TTCTTGTCCTTCTTTATCCTGC, the sensor-assay potency score (higher = more potent) is -0.0112. Same read-out and setting: next, TACATGAGTCACTTTTTGGGGT: -0.152; TTGGCTTCACTATCCTTCCTTG: -0.217. Still for that read-out and setting: next, TAAAAAGTAATTGTTGACGGTC: 0.0384.

Values taken from the OligoGym collection.
Note: reference of the scale not given here.
